Assay outcomes (PubChem)
HepG2 viability = counter-screen for TGF-b inhibitors: cytotoxicity in HepG2 cells; HepG2 CAGA-GFP viability, ATP luminescence, 18 h; Potency, µM (series often up to 46.1 µM), inactives show top-dose activity change, negative = cytotoxicity, usual class: cytotoxic; hit rate 0.76% among 410,000; AID 588856; further: potency means the concentration at half of the fitted maximal effect
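HepG2 CAGA-GFP cells (1000/well, DMEM with 1% FBS) received compound, then TGF-beta at 500 pg/mL final, and were incubated 18 hours at 37 degrees C. Viability was read by CellTiter-Glo luminescence. Media-only wells were set as complete cell-killing and DMSO as no toxicity.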
ASM inhibitor = human S-ASM enzyme inhibition; P17405; placental ASM, HMU-PC fluorogenic substrate, 60 min; Potency, µM (series often up to 57.5 µM), inactives show top-dose activity change, negative = inhibition, usual class: inhibitors; hit rate 0.006% among 340,000; AID 504937; further: potency means the concentration at half of the fitted maximal effect
Target sequence (P17405 47-631 limits assumed): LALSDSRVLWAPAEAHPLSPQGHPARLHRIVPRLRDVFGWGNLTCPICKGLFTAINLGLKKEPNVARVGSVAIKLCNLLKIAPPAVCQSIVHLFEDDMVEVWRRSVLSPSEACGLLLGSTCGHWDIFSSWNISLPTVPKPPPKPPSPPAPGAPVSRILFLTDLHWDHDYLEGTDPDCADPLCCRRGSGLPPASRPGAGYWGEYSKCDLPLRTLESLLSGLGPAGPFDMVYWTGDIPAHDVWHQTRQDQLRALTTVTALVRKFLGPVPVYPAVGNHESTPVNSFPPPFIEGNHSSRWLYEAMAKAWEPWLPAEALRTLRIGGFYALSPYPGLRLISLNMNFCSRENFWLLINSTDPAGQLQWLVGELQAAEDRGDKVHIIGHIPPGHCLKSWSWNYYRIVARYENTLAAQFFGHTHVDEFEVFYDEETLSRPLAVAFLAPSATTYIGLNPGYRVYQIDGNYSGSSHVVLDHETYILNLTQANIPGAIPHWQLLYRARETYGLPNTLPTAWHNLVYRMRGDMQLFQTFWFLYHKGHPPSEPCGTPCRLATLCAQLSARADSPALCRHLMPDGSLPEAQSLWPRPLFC
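Human placenta-derived ASM enzyme was preincubated with compound for 10 minutes at room temperature, then given fluorogenic substrate HMU-PC0 (9 uM final) for 60 minutes at 37 °C; a pH 10 stop preceded fluorescence reading at Ex 386/Em 447 nm.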
IL-1B inflam inh = inhibitors of inflammasome signaling (IL-1 beta secretion); THP-1 LPS/ATP IL-1B secretion, AlphaLISA, 16 h; hits give low values; activity change, % at 57.5 µM; hit rate 4.7% among 360,000; AID 743279; in the data active means activity change below about -50%; inconclusive means mostly about -30% to -49%; further: on the % scale 0 is the no-effect control and ±100 the full control effect
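Secreted IL-1B measured by AlphaLISA bead assay after 16 h compound exposure of THP-1 cells; compounds (final up to 57.5 uM) added 1 h before LPS (250 ng/mL) and ATP (1.25 mM) stimulation; lower signal means less secretion.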
DT40 TDP1 no CPT = qHTS for Inhibitors of human tyrosyl-DNA phosphodiesterase 1 (TDP1): qHTS in cells in absence of CPT; DT40 Tdp1-/- hTDP1 cells, no CPT, ATP luminescence, 48 h; Potency, µM (top dose mostly 46.2 µM), for inactives: top-dose activity change, negative = growth inhibition, actives largely listed as inhibitors; hit rate 15% among 420,000; AID 686978, 2013; further: potency means the concentration at half of the fitted maximal effect; on the % scale 0 is the no-effect control and ±100 the full control effect; nearly all actives have a fitted effect of over 55% in size
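Seeded 400 DT40-hTDP1 cells/well (vehicle DMSO, no 20 nM CPT); pinned compounds; ≥48 hr at 37 °C; CellTiter-Glo luminescence as viability measure.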
DT40 TDP1 CPT = DT40-hTDP1 cell growth loss with CPT. chicken DT40 Tdp1-/-;hTDP1 cells + 20 nM CPT, ATP luminescence, 48 h. Potency, µM (top dose mostly 46.2 µM), for inactives: at the top dose activity change, negative = growth inhibition, usual class: inhibitors. hit rate 12% among 420,000. AID 686979; further: potency means the concentration at half of the fitted maximal effect; on the % scale 0 is the no-effect control and ±100 the full control effect; nearly all actives have a fitted effect of over 55% in size
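Chicken DT40 Tdp1-/- cells stably complemented with human TDP1 were seeded at 400 cells/well in medium containing 20 nM camptothecin, exposed to pin-transferred compounds, and grown at 37 °C for at least 48 hr. Viability was read as ATP luminescence.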
TGFb inhibitor = TGF-b pathway inhibition | HepG2 CAGA-GFP TGF-b/SMAD3 reporter, GFP fluorescence, 18 h; TGF-beta stimulated, 500 pg/mL final | Potency, µM (highest dose often 46.1 µM), for inactives: at the top dose activity, negative = inhibition, actives largely listed as inhibitors | hit rate 1.2% among 410,000; further: potency means the concentration at half of the fitted maximal effect; on the % scale 0 is the no-effect control and ±100 the full control effect; nearly all actives have a fitted effect of over 65% in size
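GFP signal (ex488/em500-530) from TGF-beta-stimulated HEPG2 CAGA-GFP cells, 500 pg/mL final, 18 h at 37 degrees C in DMEM plus 1% FBS, normalized to unstimulated and DMSO-stimulated controls.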
* = called active by the depositor; i = inactive; ? = inconclusive; . = not tested or not shown. Compounds with a hit are over-represented: about 19% of the library has one in this group of screens. Unless noted, the call rests on the fitted dose curve; in most records, active means well fitted curve in the direction sought with a large enough effect; inconclusive means small, poorly fitted or top-dose-only effect, or another doubt; inactive means no such curve, though single readings can be large; an effect the other way counts as inactive or inconclusive.

SMILES	HepG2 viability	ASM inhibitor	IL-1B inflam inh	DT40 TDP1 no CPT	DT40 TDP1 CPT	TGFb inhibitor
O=C(OCc1ccc([N+](=O)[O-])cc1)C1CC(=O)N(c2ccccc2)C1 (configuration not stated)	-16%	0%	10	-8%	-8%	21%
CCCc1nnc(NC(=O)CSc2nnc(-c3ccco3)n2C)s1	-11%	5%	13	3%	17%	2%
O=C1O[C@@H]2[C@@H](O)[C@H](O)O[C@@H]2[C@H]1O	.	.	.	0%	10%	.
COc1ccc(-c2cc(C(F)(F)F)nc(SCC(=O)N(C)Cc3cnn(C)c3C)n2)cc1OC	8%	.	-4	16µM*	16µM*	27%
Cc1cc(I)ccc1Nc1nc(NCCN2CCOCC2)nc(N2CCOCC2)n1	-45%	.	.	5.6µM*	3.2µM*	-7%
CC(C)N=c1cc2n(-c3ccc(Cl)cc3)c3ccccc3nc-2cc1Nc1ccc(Cl)cc1	-13%	8%	-15	16µM*	13µM*	-4%
CCCSCCCNC(=O)C1CCN(c2nn3cc(-c4ccc(F)cc4)nc3s2)CC1	0%	.	.	?	5.2µM*	0%
Cc1cccc(Cn2c(SCc3ccc(C(=O)NC4CCCC4)cc3)nc3cccnc32)c1	-13%	.	.	?	?	?
Cc1ccc(-c2cc(=O)[nH]c3ccccc23)cc1	-1%	0%	-4	7.3µM*	9.2µM*	?
CCOC(=O)c1cc(CC)sc1NC(=O)C(c1ccccc1)c1ccccc1	-3%	-2%	-1	?	?	11%
COc1ccccc1-c1nnc2n1N=C(c1ccc(O)c(O)c1)CS2	3%	-8%	115	6.5µM*	6.5µM*	?
Cc1cc(C)c2nc(SCCc3ccccc3)nc(C)c2c1	-9%	-4%	-23	?	-15%	5%
CCCCn1cnc2c(SCc3ccccc3)nc(N)nc21	5%	-9%	-50*	?	?	4%
O=C(O)CC(Cc1ccc(Cl)cc1)C(=O)Nc1ccccc1 (configuration not stated)	0%	0%	13	11%	7%	-1%
CCOC(=O)NC(NC(=S)Nc1ccccc1[N+](=O)[O-])C(Cl)(Cl)Cl (configuration not stated)	-20%	0%	-10	?	?	-27%
CC(SCc1ccccc1)C(=O)Nc1ccccc1 (configuration not stated)	-1%	4%	28	10%	-11%	-2%
O=C(NC1CC(=O)N(c2ccccc2)C1)c1ccc(S(=O)(=O)N2CCOCC2)cc1 (configuration not stated)	-12%	.	.	-27%	-7%	4%
O=C(Cc1cccc(NC(=O)C2CCN(C(=O)c3ccccc3)CC2)c1)Nc1cccc(C(=O)N2CCCC2)c1	-8%	2%	-5	3%	-1%	1%
Cc1ccc(OCCCCN2CCCC(C)C2)c([N+](=O)[O-])c1 (configuration not stated)	-3%	-1%	-5	23µM*	18µM*	0%
COc1ccc(-n2nnnc2-c2cccnc2)cc1	0%	1%	19	-20%	2%	-1%
CCN(CC)P(=O)(c1ccccc1)c1c(C)nc2ccccn12 (configuration not stated)	-3%	2%	11	-21%	-6%	-18%
COC(=O)c1ccc(CSc2nnc(-c3c[nH]c4ccccc34)n2-c2ccccc2)cc1	-18%	-9%	?	16µM*	21µM*	?
Cc1c(Nc2scc(-c3ccccc3)[n+]2-c2ccccc2)c(=O)n(-c2ccccc2)n1C	-8%	4%	-27	21µM*	?	10%
COCCn1c(SCC(=O)Nc2cc(C)cc(C)c2)nc2ccccc2c1=O	-21%	-2%	-14	?	?	0%
Cn1c(=O)n(CC(=O)NCC2CCCO2)c(=O)c2c3c(sc21)CCCC3 (configuration not stated)	6%	5%	0	19%	-22%	-8%
SMILES	HepG2 viability	ASM inhibitor	IL-1B inflam inh	DT40 TDP1 no CPT	DT40 TDP1 CPT	TGFb inhibitor
Cc1c(Br)c(O)c(Br)c2sc(=O)oc12	-17%	-9%	0	16%	-1%	-19%
CC(=O)Nc1ccc(NCc2ccc(-c3ccccc3)cc2)cc1	-20%	-2%	0	-16%	-24%	-11%
Cn1c(=O)c(/C=C/c2ccc(F)cc2)nc2ccccc21	-35%	i	-10	23µM*	?	?
COc1cccc(NC(=O)CN(C)C(=O)c2cc3c(s2)CCCCC3)c1	1%	-1%	16	-29%	-16%	12%
NC(=O)c1nsc(C(=O)N(Cc2cccnc2)C(C(=O)NCc2ccc(F)cc2)c2ccc(F)cc2)c1N (configuration not stated)	-15%	83%	-55*	-25%	-28%	-1%
COc1ccc(OCC(=O)Nc2ccc(C(=O)OCc3cc(=O)n4nc(C)sc4n3)cc2)cc1	2%	.	.	21µM*	13µM*	1%
COc1ccc(NC(=O)Cn2c(=O)n(-c3ccc(Cl)cc3)c(=O)c3c(C)c(C(=O)N(C)C)sc32)cc1Cl	-8%	.	.	?	?	0%
COc1cccc(C(=O)c2sc(Nc3ccc(C)cc3C)c(S(=O)(=O)c3ccccc3)c2N)c1	-29%	.	.	-30%	-10%	-20%
CCCCn1nnnc1C(c1ccccc1)N1CCN(c2ccc(C(F)(F)F)cn2)CC1 (configuration not stated)	.	.	?	18µM*	?	.
CCCNC(=O)C1(C)CCCN(C(=O)Cc2cccc(OC)c2)C1 (configuration not stated)	-7%	.	-18	2%	2%	2%
COCCn1c(=S)[nH]c2cc(C(=O)N3CCN(c4cccc(Cl)c4)CC3)ccc2c1=O	-7%	-14%	-16	4.1µM*	21µM*	-20%
COC(=O)[C@]12CCCCC=C1N(CCC1=CCCCC1)C(=O)[C@H](CC(=O)N1CCN(C(=O)c3ccco3)CC1)C2	.	.	-15	26µM*	?	.
COc1ccccc1C(=O)NCC1CCN(c2ccc(S(=O)(=O)N3CCOCC3)cc2)CC1	-31%	0%	-3	23µM*	21µM*	?
